From PubChem BioAssay
The list is not random: actives were taken first. Their share in the collection is about 1.9%.
EP2 modulator: EP2 receptor modulators, cAMP readout, primary screen, cell-based, HTRF cAMP, PGE2 stimulation | 260,000 tested, 0.83% active | EP2-expressing cells, cAMP HTRF FRET, PGE2 co-stimulation | Prostaglandin E2 receptor EP2 subtype (Homo sapiens), P43116 | induction, % at 25 µM;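 active means compounds whose cAMP rise, as percent of the full-agonist control response, exceeds 60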;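 further: rat C6 glioma line stably carrying human EP2 under a CMV promoter; the protocol text gives 20 µM as final concentration; 100% = response of wells given 1 µM PGE2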
Target sequence (P43116 whole entry, looked up): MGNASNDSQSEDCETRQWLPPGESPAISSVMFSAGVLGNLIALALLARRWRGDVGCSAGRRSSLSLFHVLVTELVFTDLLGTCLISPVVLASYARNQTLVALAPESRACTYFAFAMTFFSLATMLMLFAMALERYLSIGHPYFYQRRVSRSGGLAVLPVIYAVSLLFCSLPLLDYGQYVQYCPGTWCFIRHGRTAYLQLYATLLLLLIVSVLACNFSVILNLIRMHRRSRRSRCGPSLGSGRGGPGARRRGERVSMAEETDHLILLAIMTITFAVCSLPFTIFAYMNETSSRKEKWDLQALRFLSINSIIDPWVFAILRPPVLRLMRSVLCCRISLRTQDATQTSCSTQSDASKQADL
Pf gametocyte: late stage P. falciparum gametocyte viability inhibitors, primary screen, ATP luminescence, HTS | P. falciparum stage V gametocytes, 24 h | inhibition, % at 10.9 µM | 150,000 tested, 0.065% active;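 active means inhibition above the mean plus 3 SD of compounds within the control limits, set per campaign, cut at about 38% in these data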;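 further: 0% = DMSO wells and 100% = medium only without gametocytes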
S1P4 agonist: S1P4 receptor agonists, primary screen, cell-based; Sphingosine 1-phosphate receptor 4 (Homo sapiens), O95977; S1P4-expressing cell line, agonist reporter assay; activation, % at 4.98 µM; 220,000 tested, 0.35% active; in the data active means activation above about 11%;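 further: 0% = DMSO vehicle and 100% = reference agonist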
S1P3 antagonist: S1P3 receptor antagonists, primary screen, cell-based | Sphingosine 1-phosphate receptor 3 (Homo sapiens), Q99500 | 170,000 tested, 0.27% active | AID 485, 2006 | CHO S1P3 NFAT-BLA reporter, FRET fluorescence, antagonist mode | inhibition, % at 4.98 µM;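 active means inhibition above the plate cutoff, the mean inhibition of test wells on that plate plus 3 SD, cut at about 28% in these data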;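 further: cells challenged with S1P at its EC80 of 0.8 µM; blue over green emission ratio from cleaved BLA substrate after 4 h stimulation; 0% = S1P-stimulated wells and 100% = unstimulated DMSO-only wells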
Target sequence (Q99500 whole entry, looked up): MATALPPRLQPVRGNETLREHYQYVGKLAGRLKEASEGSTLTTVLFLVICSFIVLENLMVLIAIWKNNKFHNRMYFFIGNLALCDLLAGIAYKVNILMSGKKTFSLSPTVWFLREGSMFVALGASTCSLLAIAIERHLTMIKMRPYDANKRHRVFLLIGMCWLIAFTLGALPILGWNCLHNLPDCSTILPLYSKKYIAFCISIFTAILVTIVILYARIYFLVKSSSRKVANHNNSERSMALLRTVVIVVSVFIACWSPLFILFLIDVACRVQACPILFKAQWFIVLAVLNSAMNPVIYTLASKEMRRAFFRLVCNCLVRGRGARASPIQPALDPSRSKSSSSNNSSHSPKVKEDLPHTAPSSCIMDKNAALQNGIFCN
S1P4 antag: S1P4 receptor antagonists, primary screen, cell-based; S1P4-expressing cells, antagonist mode, reporter read-out; inhibition, % at 4.98 µM; 220,000 tested, 0.26% active; AID 1510, 2009; in the data active means inhibition above about 29%;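 further: 0% = wells stimulated with agonist and 100% = vehicle wells without agonist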
PGE2 EP2 inh: human EP2 receptor antagonists, primary screen, TR-FRET cAMP, C6 glioma cells. C6 glioma cells expressing human EP2; cells stimulated with saturating PGE2. Prostaglandin E2 receptor EP2 subtype (Homo sapiens), P43116. 260,000 tested, 0.52% active. inhibition, % at 25 µM;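 active means percent inhibition above 40 after rounding to a whole number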;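 further: rat C6 glioma host cells with rolipram phosphodiesterase inhibitor present; the protocol text gives 20 µM as final concentration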
EP2 confirm: cAMP induction in EP2, EP4, beta2-AR and parental cells, confirmation, counter-screen for EP2 modulator project, cell-based, five parallel assays, C6 glioma, HEK293; shares compounds with EP2 modulator; 1,300 tested, 47% active; calls only at 20 µM (by protocol); cAMP HTRF induction; plus low (about EC15) PGE2 agonist;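 active means cAMP induction above 50% in the main assay while under 30% in all four parallel counter assays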;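 further: rat C6 glioma cells stably expressing human EP2 receptor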
S1P4 ag conf: S1P4 receptor agonists, retest, confirmation, cell-based, high throughput; AID 1523, 2009; shares compounds with S1P4 agonist; S1P4 agonist cell-based reporter assay; activation, % at 4.98 µM; 740 tested, 7% active; in the data active means activation above about 12%;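 further: 0% = vehicle and 100% = full reference agonist response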
S1P1 ag: S1P1 receptor agonists, human, counter-screen for S1P4 agonist project, cell-based | shares compounds with S1P4 agonist | S1P1 agonist cell-based assay, activation | activation, % at 4.98 µM | 740 tested, 4% active | AID 1563, 2009; in the data active means activation above about 21%;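 further: 0% = vehicle wells and 100% = reference agonist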
S1P4 antag cf: S1P4 receptor antagonists, human, confirmation, cell-based. shares compounds with S1P4 antag. S1P4-expressing cell line, antagonist mode, reporter read-out. inhibition, % at 4.98 µM. 520 tested, 71% active; in the data active means inhibition above about 30%
S1P1 antagonist: S1P1 receptor antagonists, human, counter-screen for S1P4 antagonist project, cell-based. shares compounds with S1P4 antag. 520 tested, 37% active. cell-based S1P1 antagonist counterscreen, inhibition. inhibition, % at 4.98 µM; in the data active means inhibition above about 40%;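 further: receptor stimulated with S1P near its EC80; 0% = agonist stimulated wells and 100% = vehicle only wells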
* = called active by the depositor; i = inactive; . = no result shown; + = active, no number.

SMILES	EP2 modulator	Pf gametocyte	S1P4 agonist	S1P3 antagonist	S1P4 antag	PGE2 EP2 inh	S1P4 antag cf	S1P1 antagonist	others
CCn1ncc(CN2C3CCC2CC(O)(c2ccccc2F)C3)c1C (stereo unspecified)	-21.6	.	.	.	.	8.8	.	.
CCOC(=O)c1c(-n2c(C)cc(/C=C3\C(=O)NC(=O)N(C)C3=O)c2C)sc2c1CCCC2	36.9	.	12.9*	.	-0.3	12.3	.	.	S1P4 ag conf=24.3*;S1P1 ag=5.0
CC(=O)Oc1c2c(c(CC=C(C)C)c3c1C(=O)C1=C[C@@H]4CC5C(C)(C)OC(C/C=C(\C)C(=O)O)(C4=O)[C@@]15O3)OC(C)(CCC=C(C)C)C=C2 (stereo partly specified)	6.8	.	.	.	.	27.1	.	.
CC(=O)O[C@H]1[C@@H]2[C@@H](OC(=O)Cc3ccccc3)[C@@H](C)C[C@]2(OC(C)=O)C(=O)/C(C)=C/[C@H]2[C@H](CC[C@@]13CO3)C2(C)C	22.0	.	.	.	.	6.6	.	.
NC(=O)c1cn(C2OC(CO)C(O)C2O)c2ncnc(N)c12 (stereo unspecified)	11.7	.	-5.6	22.8	72.1*	19.2	78.9*	41.9*
COc1ccc2c(c1O)-c1c(OC)c(OC)cc3c1[C@H](C2)N(C)CC3	17.1	.	.	.	.	11.2	.	.
Cc1c(C(=O)Nc2ccccc2)cc(-c2ccccc2)n1CCCN1CCOCC1	-11.1	7.3	0.2	-12.1	34.4*	15.2	3.1	-7.6
COc1cc2c(cc1/C=C/[N+](=O)[O-])OCO2	-122.3	.	-1.2	-3.5	41.5*	102.6*	86.8*	22.6
NC1(CO)COC(c2cccnc2)OC1 (stereo unspecified)	23.4	.	.	.	.	7.1	.	.
COc1ccc(Oc2cc(NC(=O)c3nn(C)cc3[N+](=O)[O-])cc([N+](=O)[O-])c2)cc1	-30.7	.	-0.2	.	85.9*	10.7	108.2*	-0.3
C[N+](C)(C)CC1Cc2ccccc2O1 (stereo unspecified)	-8.0	.	.	.	.	4.7	.	.
CCNC(=O)NC(=O)C(C)OC(=O)c1c(C)nn(Cc2ccccc2)c1Cl (stereo unspecified)	12.1	-6.7	30.9*	11.6	-17.1	4.1	.	.	S1P4 ag conf=52.7*;S1P1 ag=-9.8
CC(C)[C@H]1CN(Cc2ccco2)CCN1C(=O)Cc1ccc(-n2cnnn2)cc1	-30.2	.	.	.	.	.	.	.
Cc1cc([N+](=O)[O-])c2ccccc2[n+]1[O-]	-71.2	.	-1.7	-13.8	78.9*	13.6	113.7*	112.0*
Nc1ccc(Br)cc1C(=O)c1ccccc1	83.1*	-1.2	-0.7	-10.8	-17.1	2.3	.	.	EP2 confirm=+
Cc1ccc(O)c(C(=O)c2cc(C(=O)NCCC(C)C)c(=O)n(CCC(C)C)c2)c1	28.0	-4.2	15.2*	-3.8	10.0	4.7	.	.	S1P4 ag conf=-2.7;S1P1 ag=-11.1
Nc1ccc([As](=O)(O)O)cc1	32.6	.	-0.3	-4.6	-4.3	16.2	.	.
CCCCCP(=O)(O)c1ccccc1	21.7	9.8	-0.6	-4.1	-3.2	5.9	.	.
CNc1cc(Cl)c2nonc2c1[N+](=O)[O-]	-31.4	.	-4.9	-16.3	74.3*	20.4	113.6*	20.7
Cc1ccc(CN2C(=O)CN=C(c3ccccc3)c3ccccc32)cc1	67.6*	-4.0	0.3	11.2	-1.8	5.2	.	.	EP2 confirm=i
Cc1ccc(-c2nc(C)sc2CC(=O)N(C)CCN(C)C)c(C)c1	-1.5	.	.	.	.	32.0	.	.
CCCCn1c(=O)c(C(=O)NCc2ccccc2)c(O)c2ccccc21	.	-18.8	.	.	.	.	.	.
COC(=O)C1CN(C#N)N(c2ccc(Cl)cc2)C12c1ccccc1-c1ccccc12 (stereo unspecified)	49.7	.	-0.2	.	66.4*	9.0	121.4*	94.2*
CCNC(=O)NC(=O)C(C)OC(=O)c1c(C)nn(Cc2ccccc2Cl)c1Cl (stereo unspecified)	26.1	0.9	30.8*	0.9	-40.9	5.0	.	.	S1P4 ag conf=43.5*;S1P1 ag=-0.2
CCN(CC)C(=O)c1ccc(NC(=O)c2cccc(C(F)(F)F)c2)cc1	-14.1	-6.3	-0.3	-6.9	-10.7	6.1	.	.
SMILES	EP2 modulator	Pf gametocyte	S1P4 agonist	S1P3 antagonist	S1P4 antag	PGE2 EP2 inh	S1P4 antag cf	S1P1 antagonist	others
C=C1[C@@H](C)[C@H]2[C@H](Cc3ccccc3)NC(=O)[C@]23OC(=O)/C=C/[C@H](O)CCC[C@@H](C)C/C=C/[C@H]3[C@@H]1O	-15.5	.	0.0	20.3	44.0*	23.3	51.4*	42.9*
COc1ccc(-c2n(-c3ccccn3)c3ccccc3[n+]2-c2ccccn2)cc1	24.1	13.8	0.1	3.6	33.0*	12.4	-13.6	-10.0
CC1CCC/C=C/C2CC(O)CC2C(O)/C=C/C(=O)O1 (stereo unspecified)	17.3	.	0.1	.	47.2*	.	83.1*	37.1
CC1(C)C[C@H]2C=C(C=O)[C@]3(C=O)C[C@]3(C)[C@H]2C1	-34.4	.	-6.0	0.1	70.2*	88.3*	114.8*	117.7*
O=c1oc2ccccc2c(O)c1C(c1ccc([N+](=O)[O-])cc1)c1c(O)c2ccccc2oc1=O	8.9	1.4	2.9	11.2	-3.2	8.6	.	.
O=C(c1cccs1)c1cn(Cc2ccccc2Cl)c2ccccc12	73.7*	-1.8	0.5	.	-12.6	8.5	.	.	EP2 confirm=i
CC1CCC(NC(=O)CN2C3CCC2CC(O)(c2ccco2)C3)CC1 (stereo unspecified)	-31.9	.	.	.	.	.	.	.
CCC(=NCC1CCCO1)c1c(O)n(-c2ccccc2C)c(=O)[nH]c1=O (stereo unspecified)	9.3	-3.6	93.3*	-6.7	6.0	14.8	.	.	S1P4 ag conf=-2.6;S1P1 ag=-7.9
